Among the data in PubChem BioAssay are z-score and composite z-score values, retold here.

Activity calls are given as the source filed them. Unless noted, the rule behind the calls is not given here.

Assay [1] in a line: resazurin metabolic signal in HepG2 cells – cell-based, resazurin fluorescence, 24 h, PK04 Diversity Set, profiling panel (AID 1172). The following applies: HepG2 viability, higher = more signal. A general note: Alamar Blue is a resazurin reagent that responds to reducing activity.
Assay [2] can be described thus: budding yeast growth changes without added modifier – OD600, strain BY4716, 24 h, basal condition, primary screen (AID 1173). The following applies: S. cerevisiae BY4716 growth, OD600, 24 h; higher = more signal, called active from +8 up or from −8 down.
The nature of assay [3]: viability profiling in MM1S myeloma cells – cell-based, resazurin fluorescence, basal, 24 h, PK04 Diversity Set, profiling panel (AID 1174).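 Note: MM1S multiple myeloma cell line.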 To be noted: higher = more signal, called active from +8 up or from −8 down.
In assay [4] the target is Dihydroorotate dehydrogenase (quinone), mitochondrial (Plasmodium falciparum (isolate 3D7)) (UniProt Q08210). As to the kind of experiment: inhibition of P. falciparum DHODH – biochemical, C-terminal His tag, absorbance 600 nm, primary screen (AID 1175).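 Note: recombinant parasite enzyme with a five histidine tag at its C terminus.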 To be noted: PfDHODH enzyme, DCIP absorbance 600 nm; higher = more signal, called active from +8 up or from −8 down.
Chain of Dihydroorotate dehydrogenase (quinone), mitochondrial (Plasmodium falciparum (isolate 3D7)) (Q08210 whole entry, looked up): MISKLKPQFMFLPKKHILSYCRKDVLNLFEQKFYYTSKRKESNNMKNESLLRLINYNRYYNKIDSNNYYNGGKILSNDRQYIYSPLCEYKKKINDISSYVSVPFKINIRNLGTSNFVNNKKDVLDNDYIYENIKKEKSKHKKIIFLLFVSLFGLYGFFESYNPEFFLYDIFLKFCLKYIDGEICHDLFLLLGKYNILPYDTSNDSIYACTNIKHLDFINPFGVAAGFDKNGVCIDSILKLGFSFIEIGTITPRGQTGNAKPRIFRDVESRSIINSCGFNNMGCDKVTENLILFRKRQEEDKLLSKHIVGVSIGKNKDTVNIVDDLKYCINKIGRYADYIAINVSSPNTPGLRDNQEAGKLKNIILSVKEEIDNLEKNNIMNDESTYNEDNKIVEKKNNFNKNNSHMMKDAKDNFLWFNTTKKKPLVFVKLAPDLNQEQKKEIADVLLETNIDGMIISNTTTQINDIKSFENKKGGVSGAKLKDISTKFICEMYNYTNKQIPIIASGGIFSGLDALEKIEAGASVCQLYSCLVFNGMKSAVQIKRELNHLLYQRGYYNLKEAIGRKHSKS
The nature of assay [5]: inhibition of PAO1 biofilm formation – strain PAO1, LB-PBS medium, absorbance 600 nm, primary screen (AID 1176). The following applies: P. aeruginosa PAO1 growth/biofilm, A600, 12 h; higher = more signal.
Assay [6] is described as follows: growth modulation of vineyard yeast isolate – strain RM11-1a, OD600, basal, 24 h, primary screen (AID 1177).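 Note: cultures grown under basal conditions with no added stressor.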 To be noted: S. cerevisiae RM11-1a growth, OD600, 24 h; higher = more signal, called active from +8 up or from −8 down.
Assay [7] is described as follows: growth of efflux-deficient E. coli DRC39 – strain DRC39, OD650, 24 h, E. coli filamentation inducers, primary screen (AID 1178).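 Note: growth measured as culture turbidity by optical density at 650 nm.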 To be noted: E. coli DRC39 acrAB, higher = more signal, called active from +8 up or from −8 down.
A short description of assay [8]: growth of efflux-deficient E. coli DRC39 – strain DRC39, OD650, 48 h, E. coli filamentation inducers, primary screen (AID 1179).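 Note: screen aims at cell division blockers that make cells filament.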 The following applies: E. coli DRC39 delta-acrAB growth, higher = more signal, called active from +8 up or from −8 down.
Assay [9] can be described thus: viability profiling in RPMI8226 myeloma cells – cell-based, resazurin fluorescence, basal, 24 h, PK04 Diversity Set, profiling panel (AID 1180).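 Note: RPMI8826 multiple myeloma cell line at 5000 cells per well.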 To be noted: higher = more signal.
Assay [10] deals with E3 ubiquitin-protein ligase XIAP (Homo sapiens) (UniProt P98170). As to the kind of experiment: small molecules binding XIAP protein – biophysical, small-molecule microarray, fluorescence 635 nm, primary screen (AID 1181).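 Note: score merges 667 nm emission and signal to noise over triplicate slides.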 To be noted: higher = more signal.
Chain of E3 ubiquitin-protein ligase XIAP (Homo sapiens) (P98170 whole entry, looked up, the tested form may be a part): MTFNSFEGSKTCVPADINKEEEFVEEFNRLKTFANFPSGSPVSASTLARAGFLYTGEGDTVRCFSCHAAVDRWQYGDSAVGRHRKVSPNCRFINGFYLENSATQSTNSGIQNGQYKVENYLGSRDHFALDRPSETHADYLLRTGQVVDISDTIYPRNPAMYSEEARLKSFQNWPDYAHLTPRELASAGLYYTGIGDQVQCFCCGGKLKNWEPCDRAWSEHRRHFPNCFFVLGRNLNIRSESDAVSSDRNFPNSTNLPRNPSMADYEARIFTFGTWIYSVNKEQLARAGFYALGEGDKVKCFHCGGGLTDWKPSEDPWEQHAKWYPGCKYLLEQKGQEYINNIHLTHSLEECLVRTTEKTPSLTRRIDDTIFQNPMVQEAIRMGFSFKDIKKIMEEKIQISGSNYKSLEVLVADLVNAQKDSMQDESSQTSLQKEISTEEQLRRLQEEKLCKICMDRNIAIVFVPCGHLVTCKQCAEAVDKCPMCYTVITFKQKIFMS
In assay [11] the test system is XIP peptide (Xip251-270) binding. As to the kind of experiment: XIP fragment 251-270 binding compounds – biochemical, small-molecule microarray, fluorescence 635/667 nm, 0.1 µg/mL protein, primary screen (AID 1182). To be noted: fluorescent protein binding, 635 nm, higher = more signal, called active from +8 up or from −8 down.
The test system of another assay is XIP peptide (Xip251-270). As to the kind of experiment: compounds binding XIP fragment 251-270 – biochemical, small-molecule microarray, fluorescence 635/667 nm, 0.5 µg/mL protein, primary screen (AID 1183). To be noted: fluorescence 635 nm, higher = more signal.
Assay [12] can be described thus: blood-stage malaria parasite viability loss – strain 3D7, DAPI fluorescence, 100 nL, primary screen (AID 1184).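 Note: parasites grown inside human red blood cells in medium with human serum.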 To be noted: P. falciparum 3D7 growth, 3 d, higher = more signal.
The target of assay [13] is Homeobox protein Hox-A13 (Mus musculus) (UniProt Q62424). As to the kind of experiment: disruptors of Hoxa13 oligonucleotide interaction – biochemical, fluorescence polarization, labeled oligonucleotide, primary screen (AID 1185). To be noted: Hoxa13:DNA binding, 15 min, higher = more signal, called active from +8 up or from −8 down. In general terms: Fluorescence polarisation rises when a labelled molecule tumbles more slowly, as on binding a larger partner.
Chain of Homeobox protein Hox-A13 (Mus musculus) (Q62424 whole entry, looked up): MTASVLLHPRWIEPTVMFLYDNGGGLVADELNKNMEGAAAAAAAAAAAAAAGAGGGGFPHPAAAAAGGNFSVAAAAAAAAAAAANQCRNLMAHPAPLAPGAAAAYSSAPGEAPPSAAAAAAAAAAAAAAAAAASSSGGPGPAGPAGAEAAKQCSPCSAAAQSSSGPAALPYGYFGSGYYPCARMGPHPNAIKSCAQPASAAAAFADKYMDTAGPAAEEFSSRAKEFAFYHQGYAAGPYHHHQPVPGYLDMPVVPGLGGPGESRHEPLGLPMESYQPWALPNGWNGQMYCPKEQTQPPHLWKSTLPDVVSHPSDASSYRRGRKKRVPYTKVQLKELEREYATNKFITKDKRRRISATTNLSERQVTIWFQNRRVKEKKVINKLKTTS

Assay [14] in a line: blockers of DNA damage checkpoint Chk1 activation – imaging, HeLa, hydroxyurea, phospho-Chk1 antibody, percent positive cells, primary screen (AID 1186). The following applies: hydroxyurea-induced phospho-Chk1 immunofluorescence imaging, higher = more signal.
Assay [15] can be described thus: blockers of DNA damage checkpoint Chk1 activation – imaging, HeLa, hydroxyurea, phospho-Chk1 nuclear intensity, primary screen (AID 1187). The following applies: hydroxyurea-induced phospho-Chk1 immunofluorescence imaging, higher = more signal.

For `C=C(CCCC)C(=O)CC[C@@H](OC(=O)c1cccnc1)c1ccc(OCCO)cc1`, the z-score was -0.211 in assay [1]; -2.75 (inactive) in assay [2]; -1.43 (inactive) in assay [3]; 0.543 (inactive) in assay [5]; -0.208 (inactive) in assay [6]; -0.566 (inactive) in assay [7]. The z-score in assay [8] is -0.547 (inactive); in [9], -2.52; in assay [12], -2.28; in [13], -3.82 (inactive); in assay [14], 1.27 (inactive); in [15] it was 1.21 (inactive). The composite z-score was -2.9 (inactive) in [4], 0.0542 in assay [10], 0.408 (inactive) in assay [11] and 0.713 in the assay on XIP peptide (Xip251-270).

Take `CCOC(=O)C1=CCC(c2ccccc2)N(S(=O)(=O)c2ccc([N+](=O)[O-])cc2)C1` (configuration not stated): the z-score in assay [1] is 0.21; in [2], 1.36 (inactive); in assay [3], -1.12 (inactive); in assay [5] it was -0.0196 (inactive); in [6] it was 0.993 (inactive); in [7], -0.495 (inactive). Moreover, the z-score was 0.0062 (inactive) in assay [8]; -0.927 in assay [9]; -0.198 in assay [12]; -1.91 (inactive) in assay [13]; 0.268 (inactive) in [14]; -0.0449 (inactive) in assay [15]. The composite z-score is 0.243 (inactive) in assay [4], -0.113 in assay [10], 0.0444 (inactive) in assay [11] and -0.165 with XIP peptide (Xip251-270).

For the compound `NC(=O)N1C(=O)C2C(C1=O)C1C=C(CCCO)C2C(C2CC2)N1Cc1cccc(OC(F)(F)F)c1` (configuration not stated), the z-score in assay [1] is -0.807; in assay [2], -1.33 (inactive); in assay [3] it was -0.217 (inactive); in assay [5], -0.0585 (inactive); in [6] it was -0.0011 (inactive); in assay [7], -0.149 (inactive). Besides, the z-score is -0.508 (inactive) in assay [8]; -0.762 in assay [9]; 1.17 in assay [12]; -8.76 (active) in [13]; 0.791 (inactive) in assay [14]; 0.384 (inactive) in assay [15]. Moreover, the composite z-score was -1.26 (inactive) in [4], 0.312 in assay [10], 0.198 (inactive) in [11] and -0.341 in the assay with XIP peptide (Xip251-270).

As for `CCOC(=O)C[C@H]1[C@H](OC(=O)c2ccccc2-c2ccccc2)[C@@H](NC(=O)c2ccccc2)c2cc(OCCCO)ccc2N1C(=O)c1ccccc1`, the z-score was -0.632 in assay [1]; 0.474 (inactive) in assay [2]; -0.287 (inactive) in assay [3]; -0.0582 (inactive) in assay [5]; 0.383 (inactive) in assay [6]; -0.536 (inactive) in assay [7]. Moreover, the z-score in [8] is -0.508 (inactive); in assay [9] it was -0.0741; in assay [12] it was -1.39; in assay [13], -4.85 (inactive); in assay [14] it was 0.972 (inactive); in assay [15], 0.528 (inactive). In addition, the composite z-score in assay [4] is 0.374 (inactive); in [10] it was 0.0871; in [11] it was -0.101 (inactive); with XIP peptide (Xip251-270), -0.127.

For the compound `CC1CC/C=C\[C@H]2OC34C=CCN(C(C)(C)C)C(=O)[C@H]3N(C(CO)C(C)C)C(=O)[C@@H]4C2C(=O)O1` (some centres not stated), the z-score in assay [1] is -0.49; in assay [2], -0.154 (inactive); in [3] it was -0.34 (inactive); in assay [5], 0.0251 (inactive); in [6], -0.472 (inactive); in assay [7], 0.361 (inactive). Also, the z-score is 0.338 (inactive) in [8]; -0.375 in assay [9]; -0.459 in assay [12]; -5.73 (inactive) in assay [13]; 0.015 (inactive) in assay [14]; 0.277 (inactive) in assay [15]. Also, the composite z-score in assay [4] was -6.62 (inactive); in assay [10] it was 0.0357; in [11] it was 1.27 (inactive); in the assay with XIP peptide (Xip251-270) it was -0.142.

With `COCCOC(=O)N1C(=O)[C@@]2(c3cc(C#CCCO)ccc31)[C@H](c1ccccc1OCCO)N1[C@H](c3ccccc3)[C@H](c3ccccc3)OC(=O)[C@H]1[C@@H]2C(=O)N1CCCCCCC1`, the z-score in [1] was 0.543; in assay [2], 0.971 (inactive); in assay [3], -0.649 (inactive); in assay [5], 1.32 (inactive); in assay [6] it was 2.11 (inactive); in assay [7], -0.255 (inactive). Moreover, the z-score in [8] is 0.343 (inactive); in [9], 0.484; in assay [12], -2.25; in assay [13] it was 3.84 (inactive); in assay [14], -0.304 (inactive); in [15], -0.387 (inactive). Besides, the composite z-score in [4] was 0.495 (inactive); in [10], 0.236; in assay [11] it was 0.783 (inactive); in the assay with XIP peptide (Xip251-270) it was 0.759.

For `CCCCCN1CC=CC23O[C@@H]4C=CCOC(=O)[C@@H]4[C@H]2C(=O)N(CCO)[C@@H]3C1=O` (some centres not stated), the z-score in [1] was 0.815; in assay [2] it was 0.201 (inactive); in [3], 0.0974 (inactive); in assay [5], 0.398 (inactive); in assay [6], -0.454 (inactive); in assay [7], -0.0666 (inactive). Further, the z-score in [8] was -0.193 (inactive); in assay [9] it was 0.229; in assay [12], 1.34; in assay [13], -3.88 (inactive); in assay [14], -0.542 (inactive); in assay [15], -0.562 (inactive). The composite z-score in assay [4] was -0.693 (inactive); in [10], 0.307; in assay [11] it was 0.647 (inactive); in the assay on XIP peptide (Xip251-270) it was -0.311.
